Pf Dd2 inh: Plasmodium falciparum Dd2 growth inhibition; Potency, µM (series often up to 28.9 µM), for the others: at the highest dose activity, negative = inhibition, most hits filed as inhibitors; AID 1347417; 120,000 compounds, 4.3% hits; P. falciparum Dd2 growth, SYBR Green, 72 h; active = well fitted inhibition curve with a large enough effect;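 also: plate controls were DMSO vehicle for no effect and reference drug for full effect; nearly all actives have a fitted effect of over 65% in size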
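Readout: SYBR Green fluorescence, 485 nm excitation, 535 nm emission, after ~16 h lysis at 37C. Before that, Dd2-infected red cells (2.5% hematocrit) grew 72 h with compound, 29 uM top final concentration.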
* hit, by the source's call; i = inactive; [ ] = dose if it differs, or a comment. Shown is part of a subset that was picked to be rich in hits. Potency is read from the fitted curve at half-maximal effect.

SMILES	Pf Dd2 inh
O=C(Nc1ccc(-c2nnc3n2CCCC3)cc1)c1ccn[nH]1	3.7%
O=C(c1cccc(Cl)c1)N1CCC(c2nn(-c3ccccc3)c(=O)[nH]2)CC1	i
CNC(=O)c1cccc(-c2cnc(Nc3ccccc3)c3c2CCO3)c1	-22.7%[44.1 µM]
CCc1ccc(NCc2cccn2-c2nnc(N3CCCCCC3)s2)cc1	-15.7%
CC(=O)N1Cc2ccccc2CC2(CCCN(Cc3ccc(O)cc3)C2)C1 (stereo not drawn)	-19.9%
COC(=O)[C@@H](C)NC(=O)[C@H]1CN(C(=O)c2cccnc2)CCN1S(=O)(=O)c1ccccc1	-7.0%
CCCCCCn1c(CNC(=O)c2ccccc2)nc2ccccc21	-20.2%
CN1CCN(Cc2c(O)ccc3cc(-c4ccc(Cl)cc4)c(=O)oc23)CC1	5.01µM*
Cc1ccc(Cn2c(=O)n(-c3ccccc3)c(=O)c3ccc(C(=O)NCc4ccco4)cc32)cc1	-16.0%
COc1ccc(C)cc1NC(=O)c1ccc2c(Cl)c3c(nc2c1)CCC3	30.1%
O=C1CC2(CCN([S+](=O)([O-])c3ccccc3)CC2)Oc2ccccc2N1	i
Cc1ccc(-c2cn3c(n2)sc2cc(C(=O)NCCCN4CCCCC4)ccc23)cc1	2.51µM*
Cc1ccc(-c2nnc([C@H]3CCN(C(=O)COc4ccccc4)C3)o2)cc1	-11.7%[44.1 µM]
C[C@@]1(O)CCN(Cc2cccc(F)c2)C[C@H]1N1CCCC1	-22.6%[5.79 µM]
CCOC(=O)c1cnc2c(ccc3ccccc32)c1Nc1ccccc1O	11.2µM*
Cc1ccc2onc(CC(=O)Nc3cccc(C(F)(F)F)c3)c2c1	11.2µM*
COCCOCc1nc(C2CCN(C(=O)NCc3ccc(C)cc3)CC2)no1	-25.5%
O=C(C1CCCC1)N1CC2(CCN(Cc3c[nH]c4ccccc34)CC2)Cc2ccccc21	4.47µM*
CC(=O)c1ccc(NC(=O)NC[C@H]2C[C@@H]3CCN2C[C@@H]3c2cc(-c3cccs3)nc(C)n2)cc1	i
COc1ccc(-c2nc3c(c(SCC(=O)Nc4cccc(O)c4)n2)Cc2c(CO)cnc(C)c2O3)cc1	5.62µM*
COC(=O)C1=C(C)N=C2SC=C(CC(=O)NCC3CCCO3)N2C1c1ccccc1C (stereo not drawn)	-15.7%
COc1ccc(-c2cc(N3CCCC(NC(=O)c4ccc5c(c4)OCO5)C3)n[nH]2)cc1 (stereo not drawn)	i
O=C(CCc1ccccc1)N1CCC(CCOc2ccccc2F)C1 (stereo not drawn)	i
CCOC(=O)N1CCc2c(sc(NCc3cc(OC)ccc3OC)c2C(=O)Nc2cc(OC)ccc2OC)C1	11.2µM*
CCOc1ccc(-c2noc(CSc3nnc(Cc4ccccc4)n3-c3cccc(C)c3)n2)cc1	10µM*
SMILES	Pf Dd2 inh
CCc1nc(NC(=O)Cn2nc3c(cc2=O)CCCCC3)sc1C	-19.7%
COc1cccc(C(=O)N2CCCCC2c2n[nH]c(C)n2)c1 (stereo not drawn)	-13.7%
O=C1CNc2ccc(C(=O)N3CCn4nc(CO)cc4C3)cc2N1	-14.9%
O=C1NC2(CCCN(C(=O)c3cccnc3)C2)COc2ccccc21 (stereo not drawn)	i
O=C(NCc1cnccn1)C1CCCN(c2cnn(Cc3ccccc3)c(=O)c2)C1 (stereo not drawn)	-16.0%
COc1ccc(CNC(=O)[C@@H]2Cc3nc[nH]c3CN2Cc2ccc(Cl)cc2)cc1	12.6µM*
CC1=C[C@@H](CNC(=O)c2cnccn2)[C@H](C(C)C)C[C@H]1Cc1nc2ccccc2[nH]1	i
O=C(O)CCC(=O)N[C@H]1CCN2C(=O)c3cc(-c4ccc(Cl)cc4)ccc3NC(=O)[C@H]12	-15.3%[44.1 µM]
CC(=O)N1CC2(CCN(C3COC3)C2)Cc2ccccc21 (stereo not drawn)	-8.8%[44.1 µM]
O=C(c1ccc(Cl)cc1)N1CCC2(CC1)C(=O)Nc1ccccc12	2.3%
Cc1ccc(NC(=O)C2CCCN2S(=O)(=O)c2cccc3nsnc23)c(Br)c1 (stereo not drawn)	7.08µM*
CC(C)(O)C#Cc1ccc(CN2CCCC(CCC(=O)Nc3ccccc3F)C2)s1 (stereo not drawn)	-6.7%
COc1ccc(C(=O)Nc2ccc(-c3noc([C@@H]4CCCN4Cc4c[nH]c5ccccc45)n3)cn2)cc1	7.94µM*
CCS(=O)(=O)N1CCCC(Cc2ncc(C)n2Cc2ccc(F)cc2)C1 (stereo not drawn)	1.78µM*
O=C(CSc1nnc(-c2ccc(Cl)cc2)c(-c2ccc(Cl)cc2)n1)NC1CCCC1	i
O=C(O)CCC(=O)N1CCC2(Cc3ccccc3N(C(=O)c3ccc(Cl)cc3)C2)C1 (stereo not drawn)	i
Cc1cccc(C(=O)N2C[C@@H]3CCCN4CCC[C@@H]([C@H]34)[C@H]2CCCC(=O)N2CCOCC2)c1	-9.0%
CCc1noc(-c2cn(C3CCN(C(=O)c4ccc(OC)c(F)c4)CC3)nn2)n1	i
CC1=Nc2cc(C(=O)N3CCCCC3)ccc2Sc2ccc(C)cc21	i
CNC(=O)N1CCC(C2CCN(C(=O)NC(C)(C)C)C2)CC1 (stereo not drawn)	20.3%
COc1cc(OC)nc(NCc2cccnc2N2CCN(C(C)=O)CC2)n1	-16.2%
O=C1CC(c2ccccc2)N(C(=O)CNS(=O)(=O)c2cccc3cccnc23)CCCCCCN1 (stereo not drawn)	i
COc1ccc(N2CC(C(=O)N3CCC(C(=O)NCCc4ccc(Cl)cc4)C3)NC2=O)cc1 (stereo not drawn)	-8.6%
CC(C)c1ccc(N2C(=O)N[C@@H]3CCN(C(=O)COc4ccccc4)[C@@H]3C2=O)cc1	-23.5%[44.1 µM]
O=C(c1ccc(Cl)cc1)N1CCn2c(nnc2-c2ccc(Cl)cc2)C1	-5.8%
SMILES	Pf Dd2 inh
CC[C@@H](Nc1ncnc2c1CN(C1CCCNCC1)C(=O)CN2C)c1ccccc1 (stereo partly drawn)	-0.4%
CN(CCn1ccnc1)C(C(=O)O)c1cnn(Cc2ccccc2)c1 (stereo not drawn)	-6.4%
CNC(=O)[C@@H](c1ccccc1F)N1CCC[C@H]1C(=O)NCCN(C)C	-14.0%[44.1 µM]
CN(Cc1ccccc1)C1CCOC2(CCN(C(=O)NC3CCCC3)CC2)C1 (stereo not drawn)	6.31µM*
Cc1ccc(-n2nc3n(c2=O)CCN(C(=O)Nc2ccccc2)C3)cc1	-7.8%[44.1 µM]
CCOc1ccc(C2=NC(c3cccs3)=Nc3ccc(CC)cc3N2)cc1OCC	8.91µM*
COc1cccc(CC(=O)N2CCn3c(nnc3[C@@H]3C[C@@H](O)CN3C(C)C)C2)c1	-9.3%
CCCN(CC1CCOC1)S(=O)(=O)c1cccs1 (stereo not drawn)	39.5%[5.79 µM]
O=C(c1cccc(C(F)(F)F)c1)N1CCOCC2(CN(Cc3ccccc3)C2)C1	6.9%[44.1 µM]
COc1ccc(NC(=O)CSC2=Nc3ccccc3C3=NC(CCC(=O)NCc4ccc(F)cc4)C(=O)N23)cc1Cl (stereo not drawn)	11.2µM*
CC(=O)N1CCC(Cc2ncc(C)n2C(C)C)C1 (stereo not drawn)	3.3%
CN1Cc2nc(-c3cnn(C)c3)ccc2OCC1=O	i
CCN1c2cc(C(=O)NCc3ccccc3F)ccc2C(=O)N2CCCCCC21 (stereo not drawn)	-18.8%
O=C(NCc1cccs1)c1nc(-c2cccnc2)c2ccccn12	-7.2%
COc1ccc(-c2nc(C)nc3c2CN(C(=O)c2ccccc2OC)CC3)cc1	9.0%
CCN(Cc1nc(C)no1)C(=O)c1cc(COc2cccc(F)c2)[nH]n1	-10.7%
O=C(c1ccncc1)N1CCc2nc3cc(-c4ccccc4Cl)[nH]n3c(=O)c2C1	3.3%[5.79 µM]
